Measurements taken from the supplement of paper PMC11001985.

Compound: C#CCNC(=O)CCSSCCC(=O)NCCc1ccc(C=O)c(C=O)c1
Assay: lysine labeling ratio R10:1 (500 µM / 50 µM probe), SILAC-ABPP in living cells; higher = lower intrinsic lysine reactivity toward the probe, active = 2 or less
Settings: HeLa; probe concentrations 500 vs 50 µM
Procedure, shortened: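 With forward and reverse label swaps, light and heavy SILAC HeLa cells, alive and in PBS at room temperature, were exposed to either 500 µM or 50 µM of an alkyne-tagged lysine probe bearing a disulfide link. After mixing, lysates were clicked to biotin-azide, cut with trypsin, pulled down on neutravidin, freed with DTT, alkylated and analysed on a TIMS-TOF Pro by LC-MS/MS. The per-lysine value R is the median over forward and reverse replicates of the filtered median high-probe/low-probe MS1 peptide ratio. It is capped at 20.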

Sequence of UniProt P40222 (P40222 whole entry): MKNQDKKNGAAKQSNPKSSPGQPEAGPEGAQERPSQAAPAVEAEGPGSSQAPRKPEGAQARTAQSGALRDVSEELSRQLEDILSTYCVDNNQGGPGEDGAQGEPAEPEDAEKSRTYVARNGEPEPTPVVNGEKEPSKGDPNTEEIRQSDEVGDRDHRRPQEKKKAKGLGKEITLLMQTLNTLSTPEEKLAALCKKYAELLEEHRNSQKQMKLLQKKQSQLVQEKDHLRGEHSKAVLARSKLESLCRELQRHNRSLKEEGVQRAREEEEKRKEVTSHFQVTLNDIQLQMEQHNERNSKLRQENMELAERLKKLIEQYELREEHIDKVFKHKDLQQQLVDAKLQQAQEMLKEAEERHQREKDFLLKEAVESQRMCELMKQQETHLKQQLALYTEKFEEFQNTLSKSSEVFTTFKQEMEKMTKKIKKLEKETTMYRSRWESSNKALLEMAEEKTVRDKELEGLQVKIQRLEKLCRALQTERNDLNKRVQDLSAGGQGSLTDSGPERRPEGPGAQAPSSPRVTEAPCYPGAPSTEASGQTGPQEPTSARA
Sequence of UniProt P05556 (P05556 whole entry): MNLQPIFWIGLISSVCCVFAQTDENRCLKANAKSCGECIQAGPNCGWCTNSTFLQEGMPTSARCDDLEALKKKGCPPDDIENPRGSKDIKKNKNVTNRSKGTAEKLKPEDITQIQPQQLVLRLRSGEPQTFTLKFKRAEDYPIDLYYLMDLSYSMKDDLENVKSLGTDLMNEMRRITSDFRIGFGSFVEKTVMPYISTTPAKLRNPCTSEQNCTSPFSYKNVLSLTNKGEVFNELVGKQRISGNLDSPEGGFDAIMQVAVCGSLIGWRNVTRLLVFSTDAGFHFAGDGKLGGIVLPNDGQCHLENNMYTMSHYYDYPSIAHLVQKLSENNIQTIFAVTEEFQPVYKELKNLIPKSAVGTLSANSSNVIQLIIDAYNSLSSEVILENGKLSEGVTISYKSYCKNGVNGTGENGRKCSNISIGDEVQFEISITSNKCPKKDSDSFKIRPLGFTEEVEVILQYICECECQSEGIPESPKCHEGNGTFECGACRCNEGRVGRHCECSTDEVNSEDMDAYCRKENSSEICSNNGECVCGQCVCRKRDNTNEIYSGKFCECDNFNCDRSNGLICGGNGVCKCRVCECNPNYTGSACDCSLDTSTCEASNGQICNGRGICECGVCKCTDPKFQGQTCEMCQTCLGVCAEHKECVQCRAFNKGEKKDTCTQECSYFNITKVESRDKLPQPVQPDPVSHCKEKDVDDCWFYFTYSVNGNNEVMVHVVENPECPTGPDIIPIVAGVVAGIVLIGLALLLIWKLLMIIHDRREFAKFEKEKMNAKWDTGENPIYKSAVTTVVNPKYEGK
Sequence of UniProt Q9UIW2 (Q9UIW2 whole entry): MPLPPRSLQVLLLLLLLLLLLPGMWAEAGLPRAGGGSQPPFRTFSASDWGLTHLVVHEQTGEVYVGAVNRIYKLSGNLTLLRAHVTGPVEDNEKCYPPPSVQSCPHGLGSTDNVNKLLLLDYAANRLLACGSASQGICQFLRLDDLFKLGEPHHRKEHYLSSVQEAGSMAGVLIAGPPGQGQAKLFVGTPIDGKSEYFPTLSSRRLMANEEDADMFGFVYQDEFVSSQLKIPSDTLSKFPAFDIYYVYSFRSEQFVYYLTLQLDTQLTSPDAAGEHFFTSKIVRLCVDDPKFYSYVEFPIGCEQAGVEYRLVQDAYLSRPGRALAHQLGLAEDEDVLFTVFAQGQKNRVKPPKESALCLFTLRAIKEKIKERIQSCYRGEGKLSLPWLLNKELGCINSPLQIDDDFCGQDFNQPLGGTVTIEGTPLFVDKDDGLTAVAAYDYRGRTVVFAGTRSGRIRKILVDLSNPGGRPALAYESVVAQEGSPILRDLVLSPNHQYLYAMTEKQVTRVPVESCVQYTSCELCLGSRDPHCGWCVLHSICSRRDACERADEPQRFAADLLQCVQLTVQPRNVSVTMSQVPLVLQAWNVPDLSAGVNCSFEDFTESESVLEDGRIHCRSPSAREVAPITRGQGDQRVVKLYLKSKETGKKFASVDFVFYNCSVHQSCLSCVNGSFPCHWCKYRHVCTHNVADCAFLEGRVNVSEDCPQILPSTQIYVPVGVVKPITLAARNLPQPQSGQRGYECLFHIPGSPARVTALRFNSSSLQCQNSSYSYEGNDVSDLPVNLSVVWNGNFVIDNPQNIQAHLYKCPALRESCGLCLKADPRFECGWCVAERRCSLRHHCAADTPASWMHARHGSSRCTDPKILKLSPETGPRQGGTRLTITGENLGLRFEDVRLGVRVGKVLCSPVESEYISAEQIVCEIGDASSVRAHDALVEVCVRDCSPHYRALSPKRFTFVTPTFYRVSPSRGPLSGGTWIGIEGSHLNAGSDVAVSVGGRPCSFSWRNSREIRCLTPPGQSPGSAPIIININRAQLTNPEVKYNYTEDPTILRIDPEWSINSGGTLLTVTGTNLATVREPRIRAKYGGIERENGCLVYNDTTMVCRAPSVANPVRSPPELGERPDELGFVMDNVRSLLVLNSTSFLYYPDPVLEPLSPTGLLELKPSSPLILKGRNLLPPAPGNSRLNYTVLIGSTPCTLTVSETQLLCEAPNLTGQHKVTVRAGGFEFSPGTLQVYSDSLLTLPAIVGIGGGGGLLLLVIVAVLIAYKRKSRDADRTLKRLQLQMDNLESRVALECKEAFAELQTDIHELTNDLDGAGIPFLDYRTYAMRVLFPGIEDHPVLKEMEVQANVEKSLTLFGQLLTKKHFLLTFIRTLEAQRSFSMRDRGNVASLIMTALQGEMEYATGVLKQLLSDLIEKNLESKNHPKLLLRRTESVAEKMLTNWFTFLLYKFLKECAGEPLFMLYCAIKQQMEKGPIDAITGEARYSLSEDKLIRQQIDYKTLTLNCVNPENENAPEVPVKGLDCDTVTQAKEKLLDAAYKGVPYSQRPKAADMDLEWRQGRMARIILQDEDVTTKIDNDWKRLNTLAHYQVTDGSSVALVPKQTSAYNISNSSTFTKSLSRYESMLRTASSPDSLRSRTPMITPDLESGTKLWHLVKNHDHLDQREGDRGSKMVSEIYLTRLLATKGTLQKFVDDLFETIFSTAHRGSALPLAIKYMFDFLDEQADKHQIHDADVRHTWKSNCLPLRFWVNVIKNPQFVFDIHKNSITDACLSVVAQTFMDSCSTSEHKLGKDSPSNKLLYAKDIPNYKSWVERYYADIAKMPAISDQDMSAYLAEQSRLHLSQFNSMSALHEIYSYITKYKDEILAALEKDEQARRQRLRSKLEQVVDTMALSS
Sequence of UniProt Q9ULF5 (Q9ULF5 whole entry): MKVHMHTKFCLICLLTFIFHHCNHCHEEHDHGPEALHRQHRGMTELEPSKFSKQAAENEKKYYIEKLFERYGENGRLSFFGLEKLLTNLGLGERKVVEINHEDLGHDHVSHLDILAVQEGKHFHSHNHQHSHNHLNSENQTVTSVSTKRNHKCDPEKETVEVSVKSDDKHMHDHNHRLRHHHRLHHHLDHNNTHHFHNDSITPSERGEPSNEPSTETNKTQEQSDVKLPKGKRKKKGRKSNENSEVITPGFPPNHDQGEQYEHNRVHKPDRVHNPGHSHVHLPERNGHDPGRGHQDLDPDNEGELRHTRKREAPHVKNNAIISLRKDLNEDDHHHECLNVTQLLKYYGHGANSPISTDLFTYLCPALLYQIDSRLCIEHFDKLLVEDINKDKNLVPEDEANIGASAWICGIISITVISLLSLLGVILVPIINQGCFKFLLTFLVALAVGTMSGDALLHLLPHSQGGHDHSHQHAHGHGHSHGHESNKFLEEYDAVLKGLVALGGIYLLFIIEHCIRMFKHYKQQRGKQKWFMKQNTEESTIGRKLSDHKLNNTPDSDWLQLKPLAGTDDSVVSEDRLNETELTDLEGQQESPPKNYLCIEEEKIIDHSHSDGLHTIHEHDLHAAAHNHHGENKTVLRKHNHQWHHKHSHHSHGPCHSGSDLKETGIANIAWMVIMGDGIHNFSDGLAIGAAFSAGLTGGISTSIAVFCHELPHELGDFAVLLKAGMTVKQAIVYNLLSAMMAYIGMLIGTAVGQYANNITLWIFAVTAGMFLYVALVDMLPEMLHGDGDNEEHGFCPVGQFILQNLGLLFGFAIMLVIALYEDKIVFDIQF
Sequence of UniProt P01889 (P01889 whole entry, one chain of several): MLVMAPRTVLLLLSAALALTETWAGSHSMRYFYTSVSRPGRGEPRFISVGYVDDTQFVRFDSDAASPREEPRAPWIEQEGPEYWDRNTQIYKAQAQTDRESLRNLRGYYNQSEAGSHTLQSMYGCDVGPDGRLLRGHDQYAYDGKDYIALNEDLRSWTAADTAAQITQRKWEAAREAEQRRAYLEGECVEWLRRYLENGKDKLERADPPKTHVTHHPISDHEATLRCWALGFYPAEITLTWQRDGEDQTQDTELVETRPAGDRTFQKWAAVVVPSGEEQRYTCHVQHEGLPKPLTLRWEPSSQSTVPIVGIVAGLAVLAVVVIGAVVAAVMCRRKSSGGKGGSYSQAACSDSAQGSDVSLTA
Sequence of UniProt P31947 (P31947 whole entry): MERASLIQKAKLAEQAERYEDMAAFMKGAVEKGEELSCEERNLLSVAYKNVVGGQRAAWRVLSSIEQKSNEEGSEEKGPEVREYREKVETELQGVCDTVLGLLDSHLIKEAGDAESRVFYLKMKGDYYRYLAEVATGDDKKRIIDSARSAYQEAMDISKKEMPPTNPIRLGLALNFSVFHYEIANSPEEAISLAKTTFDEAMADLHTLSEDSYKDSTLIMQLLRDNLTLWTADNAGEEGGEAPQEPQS
Sequence of UniProt Q14210 (Q14210 whole entry): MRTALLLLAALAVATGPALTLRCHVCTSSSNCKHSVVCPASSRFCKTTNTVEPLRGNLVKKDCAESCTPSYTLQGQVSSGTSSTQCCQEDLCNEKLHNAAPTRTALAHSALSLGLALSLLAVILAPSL

Row | Target | lysine labeling ratio R10:1
1 | UniProt P09758 (lysine site: K231) | 4.22 (inactive)
2 | GAS1 (lysine site: K192) (UniProt P54826) | 1.34 (active)
3 | UniProt Q15149 (lysine site: K792) | 1.45 (active)
4 | PLXNA1 (lysine site: K1084) (UniProt Q9UIW2) | 2.49 (inactive)
5 | MYH9 (lysine site: K1669) (UniProt P35579) | 5.57 (inactive)
6 | FLNA (lysine site: K1294) (UniProt P21333) | 2.32 (inactive)
7 | TXLNA (lysine site: K256) (UniProt P40222) | 3.67 (inactive)
8 | LY6D (lysine site: K46) (UniProt Q14210) | 1.33 (active)
9 | P30462 (lysine site: K210) (UniProt P01889) | 2.33 (inactive)
10 | ITGA1 (lysine site: K81) (UniProt P56199) | 2.7 (inactive)
11 | SLC39A10 (lysine site: K317) (UniProt Q9ULF5) | 6.58 (inactive)
12 | TXNRD1 (lysine site: K405) (UniProt Q16881) | 5.51 (inactive)
13 | FASN (lysine site: K41) (UniProt P49327) | 0.712 (active)
14 | SFN (lysine site: K77) (UniProt P31947) | 3.35 (inactive)
15 | SPTAN1 (lysine site: K1023) (UniProt Q13813) | 9.87 (inactive)
16 | LAMB1 (lysine site: K1505) (UniProt P07942) | 3.69 (inactive)
17 | ITGB1 (lysine site: K105) (UniProt P05556) | 6.92 (inactive)
18 | DSC2 (lysine site: K381) (UniProt Q02487) | 1.71 (active)
